# This is a sample that favours compounds with a hit; in the whole collection about 2.5% have one here.
# TWEAK Fn14 block – TWEAK-Fn14 signaling inhibition; TWEAK-stimulated Fn14 reporter cells, luciferase luminescence, 8 h; 2% of 360,000 active; inhibition, % at 10 µM; in the data active = inhibition above about 50%
# TROY NFkB inh – blocks TROY-dependent signaling in reporter cells; Q293 LMP1-TROYcd NF-kB luciferase reporter, 4 h; inhibition, % at 10 µM; 0.98% of 360,000 active; AID 1347056;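 active = compounds whose plate-normalised and pattern-corrected inhibition of the luciferase reporter signal at the single screening dose is 50% or more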
# EBV LMP1 NFkB – Epstein-Barr LMP1 NF-kappaB reporter inhibition; 0.69% of 350,000 active; AID 504558; LMP1-induced NF-kappaB luciferase reporter cells, luminescence; inhibition, % at 12.5 µM; in the data active = inhibition above about 41%; inconclusive = no clear call, values can overlap the other calls;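 also: 0% = neutral control wells and 100% = reference inhibitor control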
# LGR2 antag – blocks bursicon-induced cAMP signaling via Drosophila LGR2; HEK293 LGR2, CRE-luciferase, bursicon-stimulated, 4 h; inhibition, % at 9.99 µM; 0.35% of 380,000 active; AID 720647;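 active = drop in luminescence signal, shown as inhibition above about 50% in the replicate tests, limit read from the data, passing the limit was not always enough; inconclusive = probably only some replicates passing the limit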;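 also: agonist challenge used bursicon conditioned medium at about half maximal strength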
# EWS-Fli inh – blocks EWS/Fli oncoprotein-driven transcription; A673 NR0B1-luciferase reporter, viability-normalised; inhibition, % at 12.6 µM; 0.67% of 350,000 active; AID 651661;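 active = mean inhibition of at least 50% after viability correction, with every replicate also passing that limit; inconclusive = mean reaches 50% but only one of two replicates passes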;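 also: firefly luciferase signal divided by Alamar Blue viability fluorescence both relative to DMSO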
# Starred values were filed as active, the others as inactive; ? = inconclusive; / = not tested or not shown; ! = a repeat was not active.
SMILES,TWEAK Fn14 block,TROY NFkB inh,EBV LMP1 NFkB,LGR2 antag,EWS-Fli inh
CN1CCN(C(=O)/C(=C/c2ccc([N+](=O)[O-])cc2)NC(=O)c2ccccc2)CC1,54*,3,-1,-7,3
COc1ccc(-c2ccc(NC(=O)c3ccco3)cc2)nn1,77*,43,57*,66*,64*
CNC(=O)C[C@@H]1CC[C@@H]2[C@H](COc3ccc(NC(=O)c4cnccn4)cc3C(=O)N2C)O1,/,/,/,3,-9
Cc1cc(=O)n(Cc2ccccc2)c2ccccc12,-36,-7,3,-10,12
CC(C)c1ccc(/C=C2\SC(=S)N(CCC(=O)N3CCCCC3CCO)C2=O)cc1 (stereo not given),87*,65*,28,-84,/
Cc1ccc(C)c(N(CC(=O)Nc2cc(Cl)ccc2Oc2ccccc2)S(C)(=O)=O)c1,27,-7,-20,/,/
CO[C@@H]1CN(C)C(=O)c2ccc(NC(=O)C3CC3)cc2OC[C@H](C)N(C(=O)C2CCOCC2)C[C@H]1C,/,/,/,2,-7
O=[N+]([O-])c1cccc(S(=O)(=O)Nc2nc3ccccc3nc2Nc2cccc(S(=O)(=O)N3CCCCC3)c2)c1,86*,71*,28,34,22
COc1ccc2c3c(n(C)c2c1)[C@@H](CO)N(C(=O)Nc1ccc(F)cc1)CC31CCN(C(=O)c2ccccc2F)CC1,/,/,/,28,-6
O=C(c1ccncc1)N1C[C@@H]2[C@H](c3ccccc31)[C@@H](CO)N2Cc1ccc(F)cc1,/,/,/,4,2
Cc1ccc(NC(=S)Nc2cccc3ccccc23)cc1,40,66*,-30,4,17
COCC(=O)N1[C@H](CO)[C@@H](c2ccccc2)C12CN(C(=O)Cc1ccccn1)C2,/,/,/,13,-5
Cc1cc(C(C#N)c2ccc(Cl)cc2)c(Cl)cc1NC(=O)c1cc(I)cc(I)c1O (stereo not given),24,70*,6,/,1
COC(=O)C1CCN(C(=O)CCCOc2ccccc2)CC1,51*,-5,10,/,/
O=C(Nc1cc(C(F)(F)F)cc(C(F)(F)F)c1)Nc1cnn(-c2ccc([N+](=O)[O-])cc2)c1C(F)(F)F,23,11,57*,4,19
CC(=O)Nc1ccc(CNc2nc(NC(C)C)nc3cc(-c4ccccc4)sc23)cc1,-233,-94,/,11,60*
O=C(C[C@@H]1C[C@H]2c3cc(NC(=O)c4ccc5c(c4)OCO5)ccc3O[C@H]2[C@@H](CO)O1)NCc1ccc(Oc2ccccc2)cc1,/,/,/,53*,-8
CCN1/C(=C/c2ccc3cc(C)ccc3[n+]2C)Sc2ccc3sccc3c21,38,37,23,5,53*
Cn1c(NCCO)nc2c1c(=O)n(Cc1cccc(Cl)c1)c(=O)n2C,-19,-7,-4,-5,-8
Cc1ccc(SCC(=O)OCC(=O)N(CCC#N)c2ccccc2)cc1C,-4,8,-5,21,-1
COc1ccc(C(=O)CC(=O)c2ccc(C(C)(C)C)cc2)cc1,15,-4,4,-18,5
COc1ccc(S(=O)(=O)N2CC[C@H]3[C@H](CO)Nc4ccc(Br)cc4[C@H]32)cc1,/,/,/,-14,0
COc1ccc(-c2cc(N)n(CCC#N)n2)c(OC)c1,-1,17,-8,/,/
COc1ccc(NC(=O)c2oc3ccccc3c2NC(=O)c2ccco2)cc1,55*,7,16,-7,-66
COc1ccc(-c2cccc(-c3cc(=O)oc4cc(OC)c(OC)c(OC)c34)c2)cc1,3,-14,-1,7,5
CN(C)CCCNC1=CC(=O)OC12CCCCC2,90*,/,1,/,/
NC(=O)OCC(COC(N)=O)c1ccccc1,14,7,68*!,8,-3
O=C(Nc1nnc([C@H]2C[C@H](O)[C@@H](CO)O2)s1)c1cccc(C(F)(F)F)c1,5,-1,/,/,-17
